Source: PubChem BioAssay (NMMLSC)
Prostate diff – activators of LNCaP prostate cell differentiation, primary screen, flow cytometry side scatter | 4 d | side scatter shift, % at 10 µM | 0.56% of 24,000 active;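 active = side scatter shift above 30%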;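 note: androgen-responsive LNCaP prostate cancer cells in charcoal-stripped serum medium; percent of cells past a gate set so DMSO wells show 10% shift; higher shift means more granular cells and more differentiation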
QS inhibitor – S. aureus quorum sensing inhibitors, primary screen, RNAIII-GFP reporter, flow cytometry; S. aureus RN6390 RNAIII-GFP reporter, AIP-induced, flow cytometry 3 h; inhibition, % at 2 µM; 0.3% of 24,000 active;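 active = share of bacteria positive for the green fluorescent reporter and its mean brightness both inhibited by 50% or more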;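 note: 0% = AIP-stimulated control and 100% = unstimulated bacteria without AIP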
FPRL1 binder – human FPRL1 ligands by binding competition, primary screen, cell-based, FPR counter-screen, flow cytometry; N-formyl peptide receptor 2 (Homo sapiens), P25090; FPRL1-expressing cells, fluorescent ligand binding inhibition; inhibition, % (test concentration not listed); 0.3% of 24,000 active; AID 441, 2006;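 note: 0% = buffer alone and 100% = receptor blocker peptide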
Target sequence (P25090 whole entry, looked up): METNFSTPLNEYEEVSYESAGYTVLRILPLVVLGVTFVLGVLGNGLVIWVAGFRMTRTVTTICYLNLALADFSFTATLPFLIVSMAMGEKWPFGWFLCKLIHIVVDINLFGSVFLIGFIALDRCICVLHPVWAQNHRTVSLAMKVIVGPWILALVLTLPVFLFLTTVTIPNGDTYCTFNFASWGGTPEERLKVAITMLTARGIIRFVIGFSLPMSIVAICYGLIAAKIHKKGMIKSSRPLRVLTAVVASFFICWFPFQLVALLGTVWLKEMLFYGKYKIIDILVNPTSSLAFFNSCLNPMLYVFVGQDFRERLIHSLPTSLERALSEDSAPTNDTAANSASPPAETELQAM
FPR binder – human FPR ligands by binding competition, primary screen, cell-based, FPRL1 counter-screen, flow cytometry | AID 440, 2006 | 0.74% of 24,000 active | FPR-expressing cells, fluorescent ligand binding | inhibition, % (test concentration not listed) | fMet-Leu-Phe receptor (Homo sapiens), P21462;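 note: 0% = buffer wells and 100% = receptor blocker peptide wells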
* = called active by the depositor; ? = inconclusive; nt = no result shown. Rows were chosen to be rich in hits. Some 1.7% of all compounds tested hit in one or more screens of this group. Cut-off read from the data, not from the text of the source, unless noted: active = inhibition above about 30%; inconclusive = no clear call, values can overlap the other calls; inactive = below that.

SMILES	Prostate diff	QS inhibitor	FPRL1 binder	FPR binder
NS(=O)(=O)c1cc2c(cc1Cl)NC=NS2(=O)=O	2.0	-1.1	5.9	-9.9
CCOC(=O)N1CCC(N2C(=O)c3ccc(C(=O)NC4CCCCCC4)cc3C2=O)CC1	11.0	5.4	-0.6	-11.1
CCOC(=O)c1oc2cc(O)ccc2c(=O)c1-c1ccccc1OC	nt	nt	23.5	34.2*
COc1ccc(CN(C(=O)c2ccccc2OC)C2CCS(=O)(=O)C2)cc1 (stereo not drawn)	19.0	-0.6	50.6*	51.4*
Cc1ccc(C2/C(=C(/O)c3ccccc3)C(=O)C(=O)N2CCN2CCOCC2)o1 (stereo not drawn)	nt	nt	0.1	-4.7
COC(=O)c1c(-c2cccs2)csc1NC(=O)CN1CCOCC1	13.0	-0.6	-5.1	-8.0
COc1ccc(N(CC(=O)NCc2cccs2)S(=O)(=O)c2c(C)n[nH]c2C)cc1	12.0	0.1	-3.9	2.3
O=C(O)CC1Oc2ccc(Cl)cc2NC1=O (stereo not drawn)	3.0	4.4	36.7*	-38.1
Cc1sc(NC(=O)C2CCCCC2C(=O)O)c(C(N)=O)c1-c1ccc(C(C)(C)C)cc1 (stereo not drawn)	nt	nt	3.3	48.6*
CCN1CCCC1CNC(=O)c1cc2c(C)nc3ccccc3c2o1 (stereo not drawn)	15.0	-3.0	3.5	1.9
CCN(C(=O)CCN1C(=O)c2ccccc2C1=O)C1CCCCC1	3.0	-1.6	-0.1	0.6
COc1cccc(N2C(=O)C3ON(c4ccccc4)C(c4cccs4)C3C2=O)c1 (stereo not drawn)	3.0	-1.4	-3.1	39.0*
CC1Cc2ccccc2N1S(=O)(=O)c1cnc[nH]1 (stereo not drawn)	3.0	5.3	-45.2	-11.4
CCCOc1ccc2c(=O)c(-c3cc(C(=O)OC)oc3C)c(C)oc2c1	nt	nt	0.1	0.7
CSCCC1C(C#N)=C(N)Oc2n[nH]c(-c3cccs3)c21 (stereo not drawn)	2.0	9.2	5.6	30.1*
CCn1c(=O)cc(SCC(=O)NCCCN2CCN(c3ccccc3F)CC2)c2ccccc21	49.0*	4.2	7.1	-13.1
Cc1cc(C)n2nnnc2c1C#N	37.0*	1.9	-7.5	2.4
Cc1cccc(Cn2c(SCC(=O)Nc3ccccc3)nc3c2c(=O)[nH]c(=O)n3C)c1	6.0	-0.3	6.3	11.0
O=C(Cn1cnc2c(cnn2-c2ccc(F)cc2)c1=O)OCc1ccccc1	14.0	-0.7	54.3*	39.5*
CCN(CC)CCCNC(CC(=O)O)C(=O)O (stereo not drawn)	7.0	-1.1	0.9	-3.1
CCC(SC1=Nc2ccccc2C2=NC(CC(C)C)C(=O)N12)C(=O)Nc1ccc2c(c1)OCO2 (stereo not drawn)	6.0	-1.0	14.5	58.3*
Cc1c(C(=O)NCc2ccc3c(c2)OCO3)oc2ccc(S(=O)(=O)N3CCC(C)CC3)cc12	5.0	0.1	11.0	-2.5
Cc1oc2cc(OCC(=O)O)ccc2c(=O)c1Oc1ccccc1	0.0	-3.2	-8.6	-2.6
COc1cccc(CNC(=O)C2CCN(S(=O)(=O)c3c(C)nn(C)c3C)CC2)c1	15.0	-2.4	-11.1	1.9
O=C(c1ccccc1)c1ccc(N2CCNCC2)cc1	41.0*	-0.3	0.9	-6.2
SMILES	Prostate diff	QS inhibitor	FPRL1 binder	FPR binder
O=S(=O)(c1cnc[nH]1)N1CCc2ccccc21	6.0	-0.5	32.6*	?
N#CC1=C(N)Oc2n[nH]c(-c3cccs3)c2C1c1cccs1 (stereo not drawn)	6.0	-2.3	11.6	11.3
CCN(CC)CCNC(=O)c1nn(-c2ccc(C)cc2)c(=O)c2c1c1ccccc1n2C	36.0*	6.0	-15.4	1.0
CCN(CC)CCNC(=O)c1cc2c(-c3ccc(Cl)cc3)nn(C)c2s1	40.0*	-0.9	-6.6	-1.8
Cc1oc(-c2ccc(Cl)cc2)nc1CN1CCC(C(=O)N2CCc3ccccc3C2)CC1	11.0	10.2	-10.3	-2.9
CCOc1ccccc1Oc1c(C)oc2cc(OC(=O)c3ccco3)ccc2c1=O	nt	nt	-3.5	79.3*
COCCCN1C(=O)C(O)=C(C(C)=O)C1c1ccccn1 (stereo not drawn)	12.0	0.3	-2.9	7.1
Cc1nc2c(-c3ccc(F)cc3)c(C)nn2c(C)c1CCC(=O)NC(C)CCc1ccco1 (stereo not drawn)	5.0	17.4	-5.8	44.3*
COc1ccc(S(=O)(=O)Nc2ccccc2SC)cc1C	16.0	-0.8	1.5	-1.2
O=C(C1=C(O)C(=O)N(CCCN2CCOCC2)C1c1ccccn1)c1cccs1 (stereo not drawn)	nt	nt	-6.9	-2.2
Cc1cc(O)c(NC(=O)c2ccc(Br)o2)cc1C	11.0	0.0	2.9	-0.4
